Source: PubChem
NPSR antagonist: qHTS Assay for Antagonists of the Neuropeptide S Receptor: cAMP Signal Transduction. CHO-NPSR cells, cAMP TR-FRET, antagonist mode. Potency, µM (highest dose often 38.3 µM), without a hit: top-dose activity change, negative = inhibition, actives largely listed as inhibitors. hit rate 1% among 220,000. AID 1461, 2008; also: nearly all actives have a fitted effect of over 50% in size
Target sequence (Q6W5P4 whole entry, looked up): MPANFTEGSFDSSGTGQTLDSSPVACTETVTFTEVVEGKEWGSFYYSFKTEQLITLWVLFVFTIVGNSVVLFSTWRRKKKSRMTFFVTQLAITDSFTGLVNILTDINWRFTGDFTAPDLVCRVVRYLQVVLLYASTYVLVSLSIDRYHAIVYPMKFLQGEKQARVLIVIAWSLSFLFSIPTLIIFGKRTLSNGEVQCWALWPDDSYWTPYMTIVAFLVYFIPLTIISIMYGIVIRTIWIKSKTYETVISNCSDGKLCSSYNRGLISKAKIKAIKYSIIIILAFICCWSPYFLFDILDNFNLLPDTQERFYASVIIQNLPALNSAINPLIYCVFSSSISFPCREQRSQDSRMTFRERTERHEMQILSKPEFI
HPGD inh: qHTS Assay for Inhibitors of HPGD (15-Hydroxyprostaglandin Dehydrogenase) | Potency, µM, for inactives: top-dose activity change, negative = inhibition, hits mostly inhibitors | purified HPGD, NADH fluorescence kinetic, PGE2 substrate | AID 894, 2007 | hit rate 4.3% among 150,000 | 15-hydroxyprostaglandin dehydrogenase [NAD(+)] (Homo sapiens), P15428; active = well fitted inhibition curve with a large enough effect, not every such curve was filed as active; inconclusive = small, poorly fitted or top-dose-only effect, or another doubt; inactive = no such curve, though single readings can be large or run the other way
Target sequence (P15428 whole entry, looked up): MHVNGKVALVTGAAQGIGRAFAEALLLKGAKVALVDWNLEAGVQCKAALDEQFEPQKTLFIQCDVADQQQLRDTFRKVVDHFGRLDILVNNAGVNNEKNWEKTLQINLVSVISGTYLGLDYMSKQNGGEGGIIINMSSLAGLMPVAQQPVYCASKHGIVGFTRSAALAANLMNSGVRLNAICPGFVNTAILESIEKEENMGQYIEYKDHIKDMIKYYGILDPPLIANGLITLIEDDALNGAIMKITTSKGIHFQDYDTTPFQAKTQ
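NADH formation kinetics: reaction with 30 uM PGE2 and 1 mM NAD+ (final), 20 nM enzyme, Tris-HCl pH 8 with Tween 20, after 15 min compound preincubation at room temperature. Fluorescence change, last versus first of five reads.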
Tau fibril ThT: qHTS for Inhibitors of Tau Fibril Formation, Thioflavin T Binding | hit rate 2.1% among 270,000 | recombinant tau K18 P301L, heparin-induced fibrillization, ThT fluorescence | Microtubule-associated protein tau (Homo sapiens), P10636 | Potency, µM (highest dose often 57.4 µM), without a hit: at the top dose activity, negative = inhibition, most hits filed as inhibitors; also: nearly all actives have a fitted effect of over 55% in size
Target sequence (P10636 561-689 P618L limits assumed): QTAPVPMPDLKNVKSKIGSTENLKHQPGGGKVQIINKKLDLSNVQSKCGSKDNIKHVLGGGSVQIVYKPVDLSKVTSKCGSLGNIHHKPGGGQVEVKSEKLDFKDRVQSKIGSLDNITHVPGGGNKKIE
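Aggregation was driven by heparin (20 uM final) acting on recombinant tau […] bearing P301L in 100 mM sodium acetate pH 7; fibrils were detected with Thioflavin T.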
Tau fibril FP: qHTS for Inhibitors of Tau Fibril Formation, Fluorescence Polarization; Microtubule-associated protein tau (Homo sapiens), P10636; K18 P301L tau heparin fibrillization, Alexa594 FP, 6 h; Potency, µM (titrated, usually from 57.7 µM), for the others: at the highest dose activity, negative = inhibition, hits mostly inhibitors; hit rate 0.39% among 280,000; AID 1468, 2008; also: nearly all actives have a fitted effect of over 55% in size
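FP of Alexa 594-tau after heparin (20 uM) induction. Substrate: human K18 P301L, 15 uM unlabeled, 0.24 uM labeled. Buffer 100 mM sodium acetate pH 7. 6 hr, 37 C.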
Tau fluor counter: Counterscreen qHTS for Inhibitors of Tau Fibril Formation, Fluorescence Polarization; tau K18 P301L Alexa594 fluorescence, heparin fibrillization; Potency, µM (titrated, usually from 57.7 µM), without a hit: at the top dose activity change, negative = decrease; hit rate 0.93% among 280,000; also: nearly all actives have a fitted effect of over 55% in size
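Human tau K18 P301L (15 uM unlabeled, 0.24 uM Alexa 594-labeled) in 100 mM sodium acetate pH 7 with 20 uM heparin, 6 hr at 37 C. ThT 30 uM added, 1 hr ambient; Alexa 594 FP and total fluorescence read at 555/632 nm.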
ALDH1A1 inh: qHTS Assay for Inhibitors of Aldehyde Dehydrogenase 1 (ALDH1A1) | Potency, µM (doses to about 75.3 µM), without a hit: at the top dose activity, negative = inhibition, usual class: inhibitors | hit rate 7.3% among 220,000 | Aldehyde dehydrogenase 1A1 (Homo sapiens), P00352 | Purified ALDH1A1, NADH fluorescence, propionaldehyde substrate; active = well fitted inhibition curve with a large enough effect, not every such curve was filed as active; inconclusive = small, poorly fitted or top-dose-only effect, or another doubt; inactive = no such curve, though single readings can be large or run the other way;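 also: plate controls were no enzyme wells and a reference inhibitor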
Starred values were filed as active, the others as inactive; ? = inconclusive; · = not tested or not shown; ! = a repeat was not active; [ ] = remark or other dose. A selection: hits, their analogues and other compounds. The true share with any hit is near 9.5%. Unless noted, calls follow the shape of the dose curve; as a rule, active = well fitted curve in the direction sought with a large enough effect; inconclusive = small, poorly fitted or top-dose-only effect, or another doubt; inactive = no such curve, though single readings can be large; an effect the other way counts as inactive or inconclusive. Unless noted, % is scaled to controls: 0 for no effect and ±100 for the full control effect; potency is read from the fitted curve at half-maximal effect.

SMILES	NPSR antagonist	HPGD inh	Tau fibril ThT	Tau fibril FP	Tau fluor counter	ALDH1A1 inh
OCCN1CCN(C(=S)c2ccc(Cl)c(Cl)c2)CC1	11.1%[46.1 µM]	14.1µM*	7.94µM*	?	-21.7%	?
O=C(CCc1nc(-c2ccccc2)no1)NC1CCCCC1	-12.2%[46.1 µM]	17.8µM*	-15.0%	-1.6%	-14.3%	?
COc1cc(C(c2c(C)[nH][nH]c2=O)c2c(C)[nH][nH]c2=O)ccc1OC(C)C	14.1%	?	?	-10.8%	-5.7%	14.1µM*
Cc1cc(SCC(=O)c2ccccc2)n2nc(C)nc2n1	-4.6%[46.1 µM]	-18.3%	2.7%	12.6%	3.5%	20µM*
CCOC(=O)c1ccc(N2C(=O)CC(N3CCOCC3)C2=O)cc1 (stereo unspecified)	2.7%[46.1 µM]	-3.5%	-10.8%	9.4%	5.7%	25.1µM*
Cc1ccc(OCc2nc(-c3ccccn3)no2)cc1	-7.2%[46.1 µM]	-13.2%	-22.4%	-0.8%	-15.5%	8.0%
Clc1ccccc1-c1nn2c(COc3ccccc3)nnc2s1	-9.0%[46.1 µM]	28.2µM*	-8.2%	7.0%	1.4%	20µM*
CC1Cc2ccccc2N1C(=O)Cn1c(=O)oc2cc(S(=O)(=O)NC3CCCC3)ccc21 (stereo unspecified)	-10.9%[46.1 µM]	12.6µM*	-5.3%	6.4%	-20.7%	7.7%
COc1ccc(/C=N/N=C2/CC(C)(C)Cc3n[nH]c(=O)cc32)cc1	-7.0%	·	?	0.1%	-0.1%	28.2µM*
CSc1nc2ccccc2cc1/C=C(\C#N)c1cccc(Cl)c1	-7.6%[46.1 µM]	?	-11.3%	-7.4%	-8.2%	10.3%
COc1ccc(-c2cc(C(F)(F)F)nc(NCc3ccccc3)n2)cc1	·	·	-11.7%	?	-28.2%	·
S=c1[nH]nc(-c2ccccc2)n1/N=C/C=C/c1ccco1	-42.1%	11.2µM*	?	-0.1%	-14.2%	?
C=CCOC(=O)C1=C[C@@H](c2ccc(Br)cc2)C[C@@H](OCc2ccc(CO)cc2)O1	40.6%	·	?	3.6%	-12.3%	17.8µM*
O=C(Nc1ccc(N2CCOCC2)cc1)c1cccnc1	-15.2%[46.1 µM]	-15.8%	-4.5%	-12.4%	1.3%	1.5%
CCN(CC)S(=O)(=O)c1ccc(/C(O)=C(\C#N)c2nc3ccccc3n2C)cc1	?	-18.3%	-4.5%	-4.8%	0.0%	20µM*
CC(=O)Nc1ccc(C(=O)OCC(=O)Nc2ccccc2Sc2ccccc2)cc1	6.0%	?	?	?	?	1.3%
Cn1c(=O)c2c(nc(Br)n2CC(=O)C23CC4CC(CC(C4)C2)C3)n(C)c1=O	-26.0%[46.1 µM]	-16.5%	4.5%	-1.5%	0.0%	11.2µM*
CC[n+]1c(/C=C/N(C)c2ccccc2)oc2ccc(Cl)cc21	20.5%	?	4.4%	8.6%	1.2%	1.4%
COC(=O)Cc1[nH]nc2c1C(c1c[nH]c3ccccc13)C(C#N)=C(N)O2 (stereo unspecified)	5.3%[7.67 µM]	-14.0%	25.1µM*	-14.1%	?	?
O=C(CSc1nnnn1-c1ccc(F)cc1)c1ccc(O)c(O)c1	-3.7%	·	?	8.0%	?	22.4µM*
COc1ccc(S(=O)(=O)N(C)c2ccc(C(=O)NCC3CCCO3)cc2)cc1 (stereo unspecified)	-24.2%[46.1 µM]	2.82µM*	-9.1%	0.5%	-2.6%	-8.3%
O=C(COC(=O)c1ccc[nH]c1=O)c1ccc(Cl)s1	-10.0%[46.1 µM]	-10.2%	-7.2%	?	-5.3%	-9.7%
Cc1oc(-c2cc(F)ccc2F)nc1CN1CCN(c2ncnc3ccccc23)CC1	28.3%	·	?	-15.4%	-19.1%	7.94µM*
C[N+]1(CCC(=O)c2ccccc2)CCCCC1	1.3%	31.6µM*	-12.0%	5.1%	-9.2%	1.26µM*
COc1cc(OC)cc(-c2nnc(SCC(=O)N3CCC(C)CC3)o2)c1	·	·	-15.5%	-2.8%	-15.1%	·
SMILES	NPSR antagonist	HPGD inh	Tau fibril ThT	Tau fibril FP	Tau fluor counter	ALDH1A1 inh
N#CCCCS(=O)(=O)c1nnnn1-c1ccc(F)cc1Br	·	-9.6%	?	-2.4%	-8.6%	17.8µM*
COc1cc(/C=N/NC(=O)COc2cccc(F)c2)ccc1OS(=O)(=O)c1ccc(C)cc1	-9.4%	-22.4%	?	?	?	8.91µM*
COc1cc(/C=C(\C#N)c2nc3ccccc3[nH]2)cc(Br)c1OCc1ccc(F)cc1	5.01µM*	-20.6%	?	?	?	?
CC1CCCN(CCCNC(=O)CCn2nc(-c3ccccc3)ccc2=O)C1 (stereo unspecified)	-10.2%[46.1 µM]	-14.5%	-7.0%	2.6%	-0.6%	22.4µM*
COc1ccc(CCCc2n[nH]c(=S)o2)cc1C	-18.4%	·	?	2.3%	-8.7%	8.91µM*
COc1ccc(CCNC(=O)C(CC(C)C)N2Cc3ccccc3C2=O)c(OC)c1OC (stereo unspecified)	·	·	-2.0%	-6.9%	-5.9%	·
COc1ccc(OC)c(CNC(=O)CCCn2nc(C)c3c(C)n(-c4ccc(C)cc4)nc3c2=O)c1	·	·	3.1%	10.9%	8.8%	·
c1ccc(Cn2c(NCc3ccncc3)nc3ccccc32)cc1	-2.9%	·	-7.3%	?	-10.8%	25.1µM*
CC(=O)N1c2ccccc2C(=O)C1N1CCCCC1 (stereo unspecified)	-6.2%[46.1 µM]	-16.7%	-4.7%	7.6%	1.4%	28.2µM*
O=C(CN1CCN(Cc2ccccc2)CC1)Nc1ccccc1-c1ccccc1	?	·	?	5.2%	-2.2%	11.2µM*
CCC1(C)CC(CCN(Cc2ccco2)C(C)=O)(c2ccccc2)CCO1 (stereo unspecified)	-40.3%	·	-7.2%	6.5%	1.7%	2.3%
CNc1ccccc1C(C)(C)c1cc(C)[nH]n1	0.8%	·	-1.0%	?	7.3%	9.6%
Cc1cc(C)cc(C(=O)NC(=S)Nc2ccc(Cc3ccncc3)cc2)c1	-27.7%	-5.8%	?	-8.7%	-26.0%	?
O=C(NCCCN1CCOCC1)C(=O)NCc1ccccc1Cl	18.1%	·	-4.5%	3.0%	-6.7%	12.9%
Nc1ccccc1S[C@@H](C[N+](=O)[O-])c1ccc2c(c1)OCO2	·	3.16µM*	·	·	·	3.55µM*
CC(=O)N1CCC2(CCN(Cc3ccccc3)CC2)CC1	·	0.4%	·	·	·	2.8%
COc1cc(C2NC(=O)c3ccccc3O2)cc(OC)c1OC (stereo unspecified)	12.3%[46.1 µM]	?	-0.8%	4.2%	-0.1%	?
CCN1/C(=C/C(C)=O)Sc2ccc(OC)cc21	?	12.6µM*!	?	1.1%	-4.4%	?
